In PubChem BioAssay (NCI):
This is part of a sample that, as a whole, favours compounds with a hit. Of some 79,000 tested, about 15% had one in any assay. Unmarked numbers belong to inactive results. The source made the active and inactive calls. Cut-off read from the data, not from the text of the source: active = growth inhibition above about 70%; inactive = the rest. Where a SMILES comes first, the peptide text is derived from it. The star is where a group is joined. Boc = CC(C)(C)OC(=O)*; OBn = c1ccc(CO*)cc1

experiment: NCI Yeast Anticancer Drug Screen. Data for the cln2 rad14 strain (AID 165);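 note: 0% = growth equal to vehicle treated cultures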; settings: S. cerevisiae cln2 rad14 strain, at 50.0 µM, stronger effect = higher value
Summary of the method: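 Yeast carrying cln2 and rad14 alterations (cell cycle control and DNA damage repair) were exposed to compounds. Growth inhibition was measured against vehicle-treated controls.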

SMILES | growth inhibition
CCN(Cc1ccc(C(=O)OC)cc1)c1cccc(NC(C)=O)c1 | -9.7%
c1ccc(-c2cccc(-c3cccc(-c4ccccc4)c3)c2)cc1 | -47.9%
Cc1cc(C)c(N=Nc2cc(C)c(N)cc2N)c(S(=O)(=O)O)c1 | -61.5%
CNNCCCC(=O)NC(C)C | 2.75%
COc1c2ccoc2nc2c(O)c3c(c(CC=C(C)C)c12)OCO3 | 16.2%
N#CC(C#N)=CNc1ccccc1 | -20.9%
Cc1nccn1C(C)c1ccccc1 (centres undefined) | -95.3%
CC1=NNC(=O)C1(C)C | 26.1%
CCOC(=O)NC(C)(C)CN(CCO)C(=O)OCC | -4.9%
CCCC1(CCC)CNC(=O)NC1 | -11.1%
CCCCOC(=O)c1cccc(C(=O)OCCCC)n1 | -5.6%
CC(C)NC(=O)OCCN=c1c2ccccc2ccc2ccccc12 | 22.7%
C(=C\c1ccc(/C=C/c2ccccc2)nn1)/c1ccccc1 | -21.4%
COc1ccc(/C=C/C(=O)c2sc(N)nc2C)cc1 | 24.6%
CC(=O)NCc1cccc[n+]1[O-] | -59.3%
C[C@@H]1CC[C@@H](C)[C@](C)(CCc2ccoc2)C/C=C\C=C/1C(=O)O | 84.7% (active)
Cc1ccccc1C(c1ccccc1)C(CO)CO (centres undefined) | -64.3%
CCN(CC)c1cccc(C(=O)OCCNCC(C)C)c1 | -39.7%
CC(=O)NCCSSCCCCS(=O)O | 11.3%
CC(C)C1=CC23CCC4C(C)(C(=O)O)CCCC4(C)C2CC1C1C(=O)N(c2ccccc2)C(=O)C13 (centres undefined) | 0.7%
CCC[N+](CCC)=c1ccc2nc3c(C)cc(N(CC)CC)cc3sc-2c1 | -126%
O=C(O)CCN1CCSC1=O | 3.75%
COC(=O)c1ccc(/C=C/c2cc(O)ccc2O)cc1 | 44.5%
OC1(c2ccccc2)CCCN(Cc2ccccc2)C1 (centres undefined) | -17.4%
CC1CCCC2(CC[N+](C)(CCC[N+](C)(C)C)CC2)C1 (centres undefined) | 15.1%

experiment: NCI Yeast Anticancer Drug Screen. Data for the bub3 strain (AID 167); settings: S. cerevisiae bub3 mutant strain, at 50.0 µM, stronger effect = higher value
Summary of the method: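 Part of a panel of yeast mutants defective in DNA damage repair or cell cycle regulation. Each strain is grown with compound, and inhibition is calculated relative to solvent-treated cultures.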

SMILES | growth inhibition [%]
CCCCCCCCCCCCSSC(=S)OC(C)C | 43.6
CN1CCCN(C)CCCN(C)CCCN(C)CCC1 | -24.6
CC(C)CC(NC(=O)OC(C)(C)C)C(=O)NC(CC(=O)OCc1ccccc1)C(=O)OCc1ccccc1 (stereo not drawn) (Boc-Leu-Asp(OBn)-OBn; configuration not given here) | 15.8
CCOc1ccc(OCC)c(NC(=O)OC(C)C)c1 | 47.5
O=Cc1ccc(N2OC(c3ccc([N+](=O)[O-])cc3)C(c3ccc([N+](=O)[O-])cc3)C2c2ccc([N+](=O)[O-])cc2)cc1 (centres undefined) | 0.95
CC(=O)OC(C)(C)c1ccc2c(c1)C(=O)C[C@@H]1[C@](C)(C#N)CCC[C@]21C | 52.1
O=c1c(-c2ccccc2)c(O)on1/C=C1/C=CC=N1 | 7.2
CCOC(=O)NCC(=O)NCC(=O)NCC(N)=O | -25.1
NCCN(CCN)/[N+]([O-])=N/O | 0.65
O=S(=O)(Nc1cccc(C(F)(F)F)c1)c1ccc(F)cc1 | -3.5
CC(O)(CNS(=O)(=O)c1ccccc1)c1ccccc1 (centres undefined) | -31.2
COC(=O)C1C2C=CC(C2)C1C(=O)OC (centres undefined) | -7.95
O=C1OC(=O)C(c2ccccc2)=C1c1ccccc1 | 5.95
c1ccc2c(c1)NC1C3(CCC4CCCCC241)SCCS3 (centres undefined) | -2.1
Cc1cc(C)c(NC(=O)c2c(Cl)c(Cl)c(Cl)c(Cl)c2C(=O)O)c(C)c1 | 5.5
CCN(Cc1ccc(C(=O)OC)cc1)c1cccc(NC(C)=O)c1 | 20.3
c1ccc(-c2cccc(-c3cccc(-c4ccccc4)c3)c2)cc1 | 16.8
Cc1cc(C)c(N=Nc2cc(C)c(N)cc2N)c(S(=O)(=O)O)c1 | 7.3
CNNCCCC(=O)NC(C)C | 7.8
COc1c2ccoc2nc2c(O)c3c(c(CC=C(C)C)c12)OCO3 | -4.9
N#CC(C#N)=CNc1ccccc1 | 9.7
Cc1nccn1C(C)c1ccccc1 (centres undefined) | 0.35
CC1=NNC(=O)C1(C)C | 3.3
CCOC(=O)NC(C)(C)CN(CCO)C(=O)OCC | -21.9
